High-throughput results from PubChem.
Only some compounds are listed: those with a hit (about 11% of all), similar ones and a draw of the others.
HEK cytotox: kills HEK 293 cells | HEK 293 viability, ATP luminescence (CellTiter-Glo), 48-72 h | Potency, µM (highest dose often 115 µM), without a hit: at the top dose activity change, negative = cytotoxicity, most hits filed as inhibitors | 94,000 tested, 6.6% active | AID 1345083; note: nearly all actives have a fitted effect of over 60% in size
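Read-out: CellTiter-Glo ATP luminescence. Cells: HEK 293, 250 cells/well. Exposure: 48 or 72 hr, 37 degree Celsius.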
NIH3T3 tox: NIH 3T3 cell cytotoxicity | AID 1345082 | NIH 3T3 viability, CellTiter-Glo ATP luminescence, 48-72 h | 94,000 tested, 4.3% active | Potency, µM (doses to about 96.7 µM), for the others: at the highest dose activity change, negative = cytotoxicity, actives largely listed as inhibitors; note: nearly all actives have a fitted effect of over 55% in size
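Cytotoxicity was measured by CellTiter-Glo ATP luminescence after 48 or 72 h compound exposure at 37 °C. Mouse NIH 3T3 fibroblasts were seeded at 400 cells/well and dosed by 23 nL pin transfer.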
hNpr1 antagonist: human Npr1 receptor antagonism; P16066; HEK293 hNpr1 GloSensor cGMP, ANP-stimulated luminescence; Potency, µM (top dose mostly 46.3 µM), for inactives: at the top dose activity change, negative = inhibition, hits mostly inhibitors; 76,000 tested, 1.6% active; AID 1347048; calls by dose curve; note: nearly all actives have a fitted effect of over 60% in size
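Compound pre-incubated 30 min at room temperature on GloSensor-loaded HEK293 cells stably carrying hNpr1 and the pGS-40F cGMP biosensor. Stimulation uses hNppA at 0.1 nM final; luminescence is taken at baseline and 20 min post-agonist.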
FLuc inh: inhibitors of firefly (Photinus pyralis) luciferase | AID 1347043 | P08659 | purified P. pyralis luciferase, luminescence, biochemical | Potency, µM (highest dose often 115 µM), usual class: inhibitors | 76,000 tested, 2.5% active; note: nearly all actives have a fitted effect of over 65% in size
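Inhibitors were tested against purified firefly luciferase in a biochemical, low-substrate format (both substrates at 10uM) and luminescence measured with a CCD imager.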
The depositor's hits bear a star; i = inactive; u = inconclusive; x = no result given; [ ] = remark or other dose. Unless noted, calls come from the whole dose curve; as a rule, active = well fitted curve in the direction sought with a large enough effect; inconclusive = small, poorly fitted or top-dose-only effect, or another doubt; inactive = no such curve, though single readings can be large; an effect the other way counts as inactive or inconclusive. % is set by controls: 0 for no effect and ±100 for the full control effect; potency is the fitted concentration of half-maximal effect.

SMILES	HEK cytotox	NIH3T3 tox	hNpr1 antagonist	FLuc inh
CN1CCC(NC(=O)c2cccc3c2CCN3C(=O)Nc2ccccc2)CC1	-8%	u	-7%	22µM*
O=C(c1ccccc1F)N1CCC2(CC1)CC(N1CCCCC1)CCO2 (centres undefined)	i	-7%	x	x
OCc1ccc(CN2C[C@H](O)C[C@H]2c2nc(-c3ccc(F)cc3)no2)o1	1%[172 µM]	i	5%[70.6 µM]	45µM*
Cc1cc(=O)n(CC(=O)Nc2ccc(C)c(C)c2)c(N(C)Cc2ccccc2)n1	u	u	u	i
CC(C)CCN1C(=O)CC[C@]2(C(=O)N3CCC(N4CCCCC4)CC3)CCCC[C@@H]12	u	-6%	-1%	i
O=C(Nc1ccccc1)N1CCN(C(=O)c2nc3cccnc3n(Cc3ccccc3)c2=O)CC1	-12%	u	x	x
Cc1nnc2ccc(N3CCC(NC(=O)Cc4ccc(F)cc4)CC3)nn12	i	-17%	x	x
O=C(c1ccc2cc[nH]c2c1)N1CCC(N2CC(OCC3CC3)C23CCOCC3)CC1 (centres undefined)	-4%	i	-1%	i
COc1cccc(C(=O)N2CCN(CCn3nc4n(c3=O)CCCC4)CC2)c1	3%	0%	x	x
O=C(Nc1cccnc1)c1nc2c(o1)CCN(Cc1ccc3[nH]ccc3c1)CC2	100µM*	u	-15%[70.6 µM]	35µM*
Cc1nn(-c2ccccc2)c2c1C(C1CC1)N(C1CCN(C(=O)c3ccc(F)cc3)C1)C2=O (centres undefined)	35µM*	u	x	x
CN1CC[C@H](c2nc3ccc(C(F)(F)F)cc3[nH]2)C1	112µM*	u	-12%[70.6 µM]	u
COc1ccccc1-c1cccc(CN2CCCC(C(=O)N3CCC(c4ccccc4)CC3)C2)c1 (centres undefined)	40µM*	u	x	x
CC1=C[C@@H](CN2C(=O)C(C)=C(C)C2=O)[C@H](C(C)C)C[C@H]1Cc1nc2ccc(C)cc2[nH]1	22µM*	28µM*	u	i
Cc1ccc(Nc2ccnc(N3CCCC3C(=O)NCC(F)F)n2)cc1 (centres undefined)	40µM*	u	x	x
Cc1c(-c2ccccc2F)[nH]c2ccc(CNC(=O)CCn3cnnc3)cc12	-9%	u	0%	u
O=C(COc1ccccc1)N1CCC(Oc2cnc3c(ccn3-c3cncnc3)c2)CC1	89µM*	-67%[138 µM]	-30%[70.6 µM]	i
O=C1N2CCCC2CN1C1CCN(Cc2ccc(C(F)(F)F)cc2)CC1 (centres undefined)	40µM*	u	u	i
O=C1NCCCCCN(C(=O)COc2ccccc2)[C@@H]2C[C@@H](C(=O)N3CCc4ccccc4C3)C[C@H]12	u	-22%	-13%	i
CCOCCCNC(=O)C1CCN(C(=O)c2ccc(-c3cncnc3)cc2)CC1	i	-2%	x	x
COc1ccc(CCN2Cc3cc(NC(=O)c4ccc(OC)cc4)ccc3OC(C)C2=O)cc1 (centres undefined)	89µM*	-28%	1%	i
Cc1nn(-c2ccc(C(F)(F)F)cc2)c(C)c1[C@@H]1C=C[C@@H](NC(=O)Nc2cccc(C#N)c2)C1	u	25µM*	u	7.1µM*
O=C(Cc1c[nH]c2ncc(-c3ccc(F)cc3)cc12)N1CCOCC1	u	u	u	56µM*
C=CCNC(=O)[C@@H]1Cc2cn(Cc3ccncc3)c3cccc(c23)[C@H](CC(C)C)N1	35µM*	u	-26%[70.6 µM]	i
O=C(NCCN1CCCCC1)c1ccc(-c2ccc(N3CCCCC3)nc2)cc1	u	20µM*	-3%	u
SMILES	HEK cytotox	NIH3T3 tox	hNpr1 antagonist	FLuc inh
Cc1ccc(-c2cn3c(n2)N(C(=O)c2cnn4cccnc24)CCC3)cc1	79µM*	i	-2%	i
Fc1ccccc1-c1noc(NCc2ccccc2)n1	u	u	-8%	28µM*
O=C1c2cnc(-c3cc4ccccc4o3)nc2OCCN1CC1CC1	u	u	1.4µM*	u
COCCNC(=O)c1nc(-c2ccccc2)c2ccccn12	100µM*	u	7%[70.6 µM]	i
O=C(NCc1ccc(F)cc1)C1CCCN(Cc2cccc(-c3cccs3)c2)C1 (centres undefined)	40µM*	u	x	x
CC1(C(=O)NC2COC2)CN(Cc2ccccc2)Cc2ccc(Nc3ccccc3)nc21 (centres undefined)	89µM*	40µM*	-2%[70.6 µM]	i
CC(C)C[C@@H]1N[C@H](C(=O)NCCN(C)C)Cc2cn(CC3CC3)c3cccc1c23	32µM*	32µM*	-1%[70.6 µM]	i
CC(C)C(=O)NC1CCN(c2ccnc3ccnn23)CC1	i	-9%[138 µM]	x	x
Cc1ccccc1S(=O)(=O)N1C[C@@H]2CCCN3CCC[C@@H]([C@H]23)[C@H]1CCCC(=O)NCC1CC1	u	-10%	-16%	i
O=C(N[C@H]1CCN2C(=O)c3cc(-c4ccsc4)ccc3NC(=O)[C@H]12)c1cccs1	u	u	-17%[70.6 µM]	i
COc1ccc(-c2ccccc2C(=O)N2CCOCC2)nn1	1%[172 µM]	-20%[138 µM]	x	x
CCNC(=O)N1CCC(c2nc(-c3cccn3C)no2)CC1	-9%	-25%	x	x
CC(=O)NCC(=O)NCC1CCN(c2cc(-c3ccc(Cl)cc3)[nH]n2)CC1	-1%	-27%	4%	u
CCc1nnc([C@@H]2CC(F)(F)CN2Cc2cccn2C)o1	u	-13%	2%	i
CCN(Cc1ccccc1F)C(=O)c1cc(COc2ccccc2)[nH]n1	u	u	5%	i
O=C(NC1CC1)c1ccccc1OC1CN(Cc2cccc(C(F)(F)F)c2)C1	32µM*	u	-24%	i
COc1ccccc1-c1cc(C(=O)N2CCN(c3ncccn3)CC2)nn2cccc12	i	i	x	x
Cc1ccccc1-c1noc(-c2nc(-c3ccncc3)no2)n1	-6%	3%	-1%	i
COC(=O)C1=C(C)N=C2SC=C(CC(=O)N3CCCC3)N2C1c1ccccc1OC (centres undefined)	-29%	-8%	-21%	i
CNC(=O)c1cc(C2CC2)nc2c1c(C1CCCN1C(=O)c1cccc(Cl)c1)nn2C (centres undefined)	i	-2%	x	x
Cc1cc(C)c(CNC(=O)c2nc(-c3cccc(F)c3)cc3c2ccn3C)c(=O)[nH]1	u	-29%[138 µM]	1%[70.6 µM]	i
O=C1CC2(CCN(Cc3ccsc3)CC2)Oc2ccccc21	u	u	10%[70.6 µM]	45µM*
COc1cncc(Nc2cnc3ccc(-c4ccc(OC)c(OC)c4)nn23)c1	63µM*	20µM*	-12%[70.6 µM]	i
COC(=O)c1ccc(COCC2=CC(C)(C)Oc3ccc(OC)cc32)cc1	35µM*	u	x	x
CCC1(N2CCN(C(=O)Nc3cccc(F)c3C)CC2)CCN(C(=O)C(C)C)C1 (centres undefined)	-8%	-23%	-7%	u
Cc1cccc(CN2CCc3nc(C(=O)NCc4ccccc4)oc3CC2)c1	u	u	-27%[70.6 µM]	i
Cn1ccc(NC(=O)c2ccc3c(c2)C2(CCN(CC4CC4)C2)CN3Cc2ccccc2)n1 (centres undefined)	32µM*	u	-9%	i
